Measurements taken from PubChem BioAssay AID1347043 (National Center for Advancing Translational Sciences (NCATS), 2019).
Out of some 76,000 compounds screened, about 1,900 (2.5%) were called active. Entries that show only a call come without a potency. About 5% were inconclusive and are not listed. Calls come from the whole dose curve; as a rule, active = well fitted inhibition curve with a large enough effect; inconclusive = small, poorly fitted or top-dose-only effect; inactive = flat fitted curve, though single readings scatter. Only a selection was taken, and actives are over-represented in it overall.
Note: nearly all actives have a fitted effect of over 65% in size.

These molecules were tested against Luciferin 4-monooxygenase (Photinus pyralis) (UniProt P08659) (assay: Firefly luciferase inhibition profiling of diverse chemical library using quantitative high-throughput screening). Details: purified P. pyralis luciferase, luminescence, biochemical; series mostly up to 172 µM.
Luciferin 4-monooxygenase (Photinus pyralis), sequence (P08659 whole entry, looked up): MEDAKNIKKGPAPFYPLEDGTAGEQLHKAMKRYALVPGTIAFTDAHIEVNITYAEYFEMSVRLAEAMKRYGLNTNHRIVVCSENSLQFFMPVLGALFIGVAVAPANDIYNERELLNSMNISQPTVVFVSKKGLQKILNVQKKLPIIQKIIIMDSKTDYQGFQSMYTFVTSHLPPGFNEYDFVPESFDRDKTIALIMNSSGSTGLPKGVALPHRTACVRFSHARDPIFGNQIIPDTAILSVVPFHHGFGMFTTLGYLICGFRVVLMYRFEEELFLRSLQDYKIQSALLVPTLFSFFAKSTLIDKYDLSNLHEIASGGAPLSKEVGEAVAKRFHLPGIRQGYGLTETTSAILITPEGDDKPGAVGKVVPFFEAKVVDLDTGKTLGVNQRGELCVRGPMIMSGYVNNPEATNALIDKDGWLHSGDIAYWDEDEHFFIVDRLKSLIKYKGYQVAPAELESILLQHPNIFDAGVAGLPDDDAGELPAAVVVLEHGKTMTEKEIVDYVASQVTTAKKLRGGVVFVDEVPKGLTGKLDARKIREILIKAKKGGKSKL
Text: Firefly (Photinus pyralis) luciferase is one of the most commonly used transcriptional reporters for a number of reasons. It is considered one of the more dynamically responsive reporters - that is, responsive to changes in reporter transcription - as it requires no post-translational modifications and is enzymatically active directly after protein synthesis (Wood, 1998). Additionally, the half-life of the luciferase protein is short relative to other reporter-gene products (Wood, 1995). Whereas reporters with long half-lives potentially allow for increased signal due to accumulation of reporter-gene product, once accumulated in the cell, dynamic changes in reporter-gene expression may be difficult to detect(Fan and Wood, 2007; Almond et al., 2004). It has been shown that wild-type P. pyralis luciferase has a half-life of approximately four hours in mammalian cells (Thompson et al., 1991). Firefly luciferase reporter-gene assays are also generally considered one of the most sensitive assay types (Wood, 1995; Wood, 1998). Although light produced in a bioluminescence reaction is of lower intensity than that produced during fluorescence emission, this is offset by little to no background light inherent to luminescent assays. Thus the luciferase reporter can be expressed at much lower levels than fluorescent proteins while still providing robust signal. However, it was initially observed, in 1991, by Thompson et al., that compounds that resemble the substrates of firefly luciferase (FLuc) can act as competitive inhibitors of the enzyme, and that these compounds, upon interaction with luciferase in the cell, can actually stabilize the protein and increase its half-life. Accumulated intracellular FLuc protein can be measured as an increase in luminescence signal, upon addition of detection reagents (which contain high concentrations of FLuc substrates) commonly used in high-throughput screening. In cell-based reporter gene assays that use FLuc as the reporter gene to quantitate the potential influence of a given compound against the target biology, this apparent increase in luminescence can mistakenly be interpreted as identification of a compound that is active against the target of interest. FLuc inhibitory compounds that stabilize the FLuc protein will give an identical read-out, making it difficult to distinguish compounds that are active against the target from those active against FLuc. In summary, the results generated here constitutes a valuable resource for the scientific community and provides insight on identifying compounds with inhibitory activity for the commonly-used reporter, firefly luciferase. References: -Almond, B., Zdanovsky, A., Zdanovskaia, M., Ma, D., Stecha, P., Paguio, A., Garvin, D., and Wood, K. (2004). Introducing the Rapid Response Reporter Vectors. Promega Notes 87, 18-22. -Fan, F., and Wood, K.V. (2007). Bioluminescent assays for high-throughput screening. Assay Drug Dev Technol 5, 127-136. -Thompson, J.F., Hayes, L.S., and Lloyd, D.B. (1991). Modulation of firefly luciferase stability and impact on studies of gene regulation. Gene 103, 171-177. -Wood, K.V. (1998). The chemistry of bioluminescent reporter assays. Promega Notes 65, 14-20. -Wood, K.V. (1995). Marker proteins for gene expression. Curr Opin Biotechnol 6, 50-58.
Reagents: 50mM Tris acetate, pH 7.5; 10mM Mg acetate; 10uM D-luciferin (Sigma #L9504); 10uM ATP; 0.01% Tween-20; 0.05% BSA; 10nM P. pyralis luciferase (Sigma #L9506) Control compounds used were two known firefly luciferase inhibitors (compounds (2) and (5) in Auld et al., 2010), and DMSO. Assay Summary: Three microliters containing firefly luciferase substrates in buffer (final concentrations: 50mM Tris acetate, pH 7.5, 10mM Mg acetate, 0.01% Tween-20, 0.05% BSA, 10uM D-luciferin, and 10uM ATP) are dispensed into each well of a Greiner white, solid-bottom 1536-well format plate using a flying reagent dispenser (FRD). […]
With Cc1ccc(C(=O)N2[C@H]3CC[C@@H]2c2cnc(-c4ccccc4)nc2C3)c(C)c1 the Potency was 20 µM (active). In the case of COc1ccc(C(=O)NC[C@H]2C[C@@H]3CCN2C[C@@H]3c2cc(-c3ccccc3)nn2C)cc1, the Potency is reported as “inactive”. With COc1ccc(C(=O)N2[C@H]3CC[C@@H]2c2cnc(-c4ccccc4)nc2C3)c(OC)c1 the Potency was “inactive”. In the case of COc1cc2c(cc1OCc1ccncc1)NC(=O)C21CCN(c2ncc(F)cn2)CC1, the Potency is reported as “inactive”. In the case of Cc1ccc(C(=O)NC[C@H]2C[C@@H]3CCN2C[C@@H]3c2cc(-c3ccco3)nc(C)n2)cc1, the Potency is reported as “inactive”. For COc1cccc(Nc2cc3c(cn2)CN(C)CCN3C)c1, the Potency was 39.8 µM (active). For Cc1cccc(C(=O)N2[C@H]3CC[C@@H]2c2cnc(-c4ccccc4)nc2C3)c1, the Potency was “inactive”. For O=C(Nc1ccccc1)N1C[C@@H]2C[C@H](C1)c1c(-c3ccc(Cl)cc3)ccc(=O)n1C2, the Potency was “inactive”. With C#C[C@H]1CN2CC[C@H]1C[C@@H]2COC(=O)Nc1cc(OC)cc(OC)c1 the Potency was “inactive”. C=CCN(C)C[C@H]1CN2CC[C@H]1C[C@@H]2CNC(=O)Nc1cccc(SC)c1 was tested, and the Potency was “inactive”.
